Results reported in PubChem BioAssay AID1159580 (chemical genetic matrix, 2015).
About 2,000 (36%) of roughly 5,500 compounds were called active. Another 18% or so got no clear call; they are omitted. Rule as the data show it: active = normalized growth mostly below about 0.91 (no sharp cut-off); inconclusive = no clear call, values can overlap the other calls; inactive = mostly above about 0.92. Some of the results follow.

Experiment: chemical genetic growth profiling, strain panel (AID 1159580);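 also: tested at 20 µM; growth read once vehicle control cultures reached saturation at 30 °C; 1 = growth at the plate median or of vehicle wells; lower values mean less growth of the strain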
Conditions: growth OD
[1] = S. cerevisiae deletion strains, locus YAL013W, strain DEP1, hits give low values
[2] = S. cerevisiae deletion strains, locus YBR229C, strain ROT2, hits give low values
[3] = S. cerevisiae deletion strains, locus YCL061C, strain MRC1, hits give low values
[4] = S. cerevisiae deletion strains, locus YDL101C, strain DUN1, hits give low values
[5] = S. cerevisiae deletion strains, locus YDR150W, strain NUM1, hits give low values
[6] = S. cerevisiae deletion strains, locus YEL061C, strain CIN8, hits give low values
[7] = S. cerevisiae deletion strains, locus YGR078C, strain PAC10, hits give low values
[8] = S. cerevisiae deletion strains, locus YHR030C, strain SLT2, hits give low values
[9] = S. cerevisiae deletion strains, locus YHR087W, strain rtc3, hits give low values
[10] = S. cerevisiae deletion strains, locus YJR043C, strain POL32, hits give low values
[11] = S. cerevisiae deletion strains, locus YJR075W, strain HOC1, hits give low values
[12] = S. cerevisiae deletion strains, locus YLR039C, strain RIC1, hits give low values
[13] = S. cerevisiae deletion strains, locus YLR058C, strain SHM2 (second series), hits give low values
[14] = S. cerevisiae deletion strains, locus YLR085C, strain ARP6, hits give low values
[15] = S. cerevisiae deletion strains, locus YLR262C, strain YPT6, hits give low values
[16] = S. cerevisiae deletion strains, locus YML094W, strain GIM5, hits give low values
[17] = S. cerevisiae deletion strains, locus YMR219W, strain ESC1, hits give low values
[18] = S. cerevisiae deletion strains, locus YMR263W, strain SAP30, hits give low values
[19] = S. cerevisiae deletion strains, locus YNL153C, strain GIM3, hits give low values
[20] = S. cerevisiae deletion strains, locus YNL298W, strain CLA4 (second series), hits give low values
[21] = S. cerevisiae deletion strains, locus YNL322C, strain KRE1, hits give low values
[22] = S. cerevisiae deletion strains, locus YNR030W, strain Alg12, hits give low values
[23] = S. cerevisiae deletion strains, locus YOL006C, strain TOP1, hits give low values
[24] = S. cerevisiae deletion strains, locus YPL055C, strain LGE1, hits give low values
[25] = S. cerevisiae deletion strains, locus YPL241C, strain CIN2, hits give low values
[26] = S. cerevisiae deletion strains, locus YPR135W, strain CTF4, hits give low values
[27] = S. cerevisiae strains, strain wild type, hits give low values
[28] = S. cerevisiae deletion strains, locus YJL187C, strain SWE1, hits give low values
[29] = S. cerevisiae deletion strains, locus YKL190W, strain CNB1, hits give low values

Measured: normalized growth

O=C(CCc1nc(-c2ccc(Cl)cc2)no1)NNS(=O)(=O)c1cc(Cl)c(Cl)cc1Cl
inactive: [1] 1.01 | [2] 1.01 | [3] 1.01 | [4] 1.03 | S. cerevisiae deletion strains, locus YDL134C, strain PPH21, hits give low values 1 | [5] 0.998 | [6] 0.961 | [7] 1.02 | [8] 0.98 | [9] 0.958 | [10] 0.999 | [11] 0.994 | [12] 0.971 | [13] 1.01 | [14] 1 | [15] 1.03 | [16] 0.968 | [17] 1 | [18] 1.01 | [19] 1 | [20] 0.993 | [21] 1.02 | [22] 1.03 | [23] 1.02 | [24] 0.973 | [25] 1.04 | [26] 1.03 | [27] 1

Cc1cc(C(=O)NNS(=O)(=O)c2ccc(F)c(Cl)c2)nn1-c1c(Cl)cc(Cl)cc1Cl
inactive: S. cerevisiae deletion strains, locus YAR019C, strain CDC15, hits give low values 0.978 | S. cerevisiae deletion strains, locus YBL105C, strain PKC1, hits give low values 0.979 | S. cerevisiae deletion strains, locus YBR135W, strain CKS1, hits give low values 0.985 | S. cerevisiae deletion strains, locus YBR136W, strain MEC1, hits give low values 0.987 | S. cerevisiae deletion strains, locus YBR160W, strain CDC28, hits give low values 0.98 | S. cerevisiae deletion strains, locus YDL017W, strain CDC7, hits give low values 0.985 | S. cerevisiae deletion strains, locus YDL028C, strain MPS1, hits give low values 0.985 | [4] 0.975 | S. cerevisiae deletion strains, locus YDL108W, strain KIN28, hits give low values 0.99 | S. cerevisiae deletion strains, locus YDL132W, strain cdc53, hits give low values 0.974 | S. cerevisiae deletion strains, locus YDL214C, strain PRR2, hits give low values 1.04 | S. cerevisiae deletion strains, locus YDR052C, strain DBF4, hits give low values 0.987 | S. cerevisiae deletion strains, locus YDR054C, strain cdc34, hits give low values 0.983 | S. cerevisiae deletion strains, locus YDR226W, strain ADK1, hits give low values 0.98 | S. cerevisiae deletion strains, locus YDR477W, strain SNF1, hits give low values 1.03 | S. cerevisiae deletion strains, locus YER123W, strain YCK3, hits give low values 1.04 | S. cerevisiae deletion strains, locus YER133W, strain GLC7, hits give low values 1.04 | S. cerevisiae deletion strains, locus YFL009W, strain cdc4, hits give low values 0.982 | S. cerevisiae deletion strains, locus YFL029C, strain CAK1, hits give low values 0.988 | S. cerevisiae deletion strains, locus YFR003C, strain YPI1, hits give low values 0.981 | S. cerevisiae deletion strains, locus YFR019W, strain FAB1, hits give low values 1.02 | S. cerevisiae deletion strains, locus YFR028C, strain CDC14, hits give low values 0.979 | S. cerevisiae deletion strains, locus YGR040W, strain KSS1, hits give low values 1.03 | S. cerevisiae deletion strains, locus YGR052W, strain FMP48, hits give low values 1.1 | S. cerevisiae deletion strains, locus YGR092W, strain DBF2, hits give low values 1.02 | [8] 1.09 | S. cerevisiae deletion strains, locus YHR079C, strain IRE1, hits give low values 1.05 | S. cerevisiae deletion strains, locus YHR082C, strain KSP1, hits give low values 1.11 | S. cerevisiae deletion strains, locus YHR205W, strain SCH9, hits give low values 1.04 | S. cerevisiae deletion strains, locus YIL147C, strain SLN1, hits give low values 0.99 | S. cerevisiae deletion strains, locus YJL095W, strain BCK1, hits give low values 1.07 | S. cerevisiae deletion strains, locus YJL128C, strain PBS2, hits give low values 0.905 | S. cerevisiae deletion strains, locus YJL157C, strain FAR1, hits give low values 1.03 | S. cerevisiae deletion strains, locus YJR016C, strain ILV3, hits give low values 0.982 | S. cerevisiae deletion strains, locus YJR066W, strain TOR1 (second series), hits give low values 1.05 | S. cerevisiae deletion strains, locus YJR066W, strain TOR1, hits give low values 1.02 | S. cerevisiae deletion strains, locus YKL048C, strain ELM1, hits give low values 1.01 | S. cerevisiae deletion strains, locus YKL067W, strain YNK1, hits give low values 1.03 | S. cerevisiae deletion strains, locus YKL101W, strain HSL1, hits give low values 1.02 | S. cerevisiae deletion strains, locus YKL193C, strain SDS22, hits give low values 0.996 | S. cerevisiae deletion strains, locus YKL203C, strain TOR2, hits give low values 1.13 | S. cerevisiae deletion strains, locus YLR113W, strain HOG1, hits give low values 1.06 | S. cerevisiae deletion strains, locus YLR133W, strain CKI1, hits give low values 1.02 | S. cerevisiae deletion strains, locus YLR403W, strain SFP1, hits give low values 1.06 | S. cerevisiae deletion strains, locus YML070W, strain DAK1, hits give low values 1.03 | S. cerevisiae deletion strains, locus YMR001C, strain CDC5, hits give low values 0.993 | S. cerevisiae deletion strains, locus YMR205C, strain PFK2 (second series), hits give low values 1.03 | S. cerevisiae deletion strains, locus YMR277W, strain FCP1, hits give low values 0.978 | S. cerevisiae deletion strains, locus YNL006W, strain LST8, hits give low values 0.994 | S. cerevisiae deletion strains, locus YNL020C, strain ARK1, hits give low values 1.03 | S. cerevisiae deletion strains, locus YNL161W, strain CBK1, hits give low values 0.988 | S. cerevisiae deletion strains, locus YNL183C, strain NPR1, hits give low values 1.13 | S. cerevisiae deletion strains, locus YNL207W, strain RIO2, hits give low values 0.986 | S. cerevisiae deletion strains, locus YNL222W, strain SSU72, hits give low values 0.99 | S. cerevisiae deletion strains, locus YNL307C, strain MCK1 (second series), hits give low values 1.04 | S. cerevisiae deletion strains, locus YOL078W, strain AVO1, hits give low values 0.99 | S. cerevisiae deletion strains, locus YOL136C, strain PFK27, hits give low values 1.04 | S. cerevisiae deletion strains, locus YOR061W, strain CKA2, hits give low values 1.03 | S. cerevisiae deletion strains, locus YOR119C, strain RIO1, hits give low values 1.08 | S. cerevisiae deletion strains, locus YOR231W, strain MKK1, hits give low values 1.03 | S. cerevisiae deletion strains, locus YOR329C, strain SCD5, hits give low values 0.985 | S. cerevisiae deletion strains, locus YPL031C, strain PHO85, hits give low values 1.04 | S. cerevisiae deletion strains, locus YPL153C, strain RAD53, hits give low values 1.03 | S. cerevisiae deletion strains, locus YPL204W, strain HRR25, hits give low values 1.04 | S. cerevisiae deletion strains, locus YPL209C, strain IPL1, hits give low values 0.987 | S. cerevisiae deletion strains, locus YPL256C, strain CLN2, hits give low values 1.02 | S. cerevisiae deletion strains, locus YPR025C, strain CCL1, hits give low values 0.981 | S. cerevisiae deletion strains, locus YPR106W, strain ISR1, hits give low values 0.98 | S. cerevisiae deletion strains, locus YPR111W, strain DBF20, hits give low values 0.964 | S. cerevisiae deletion strains, strain NNK1, hits give low values 0.986 | S. cerevisiae deletion strains, strain TSCII, hits give low values 0.995

Cc1ccc(C)n1-c1ccc(C(=O)NNC(=O)c2ccc3nccnc3c2)cc1
inactive: [1] 0.989 | [2] 1 | [3] 1.06 | [4] 0.989 | [5] 1.04 | [6] 1.01 | [7] 1.01 | [8] 1.14 | [9] 0.986 | [28] 0.979 | [10] 1.02 | [11] 1.06 | [29] 0.991 | [12] 1.01 | [13] 0.999 | [14] 0.921 | [15] 1.11 | [16] 0.98 | [17] 0.989 | [18] 0.986 | S. cerevisiae deletion strains, locus YNL128W, strain TEP1, hits give low values 0.991 | [19] 1.02 | [20] 0.992 | [21] 0.999 | [22] 1 | [24] 0.995 | [25] 0.976 | [26] 1.13 | [27] 0.993

Cc1ccc(C)n1-c1ccc(C(=O)NNS(=O)(=O)c2ccc(Cl)cc2)cc1
inactive: [1] 1.01 | [2] 1.01 | [4] 1.04 | [5] 0.991 | [6] 1.01 | [7] 1.01 | [8] 0.955 | [9] 1.01 | [28] 1.02 | [10] 0.999 | [11] 0.995 | [29] 0.978 | [12] 0.985 | [13] 1 | [14] 0.962 | [15] 0.98 | [16] 1.1 | [17] 1 | [18] 1 | S. cerevisiae deletion strains, locus YMR307W, strain GAS1, hits give low values 0.979 | [19] 1.01 | [20] 0.945 | [21] 1 | [22] 0.993 | [23] 1.03 | [24] 1.01 | [26] 0.946
active: [25] 1.14 [resistant]
